Data published in PubChem BioAssay (EPA / NIEHS).
Active and inactive are the calls of the source. Rule for the calls: active = hit-call score of the fitted dose curve at least 0.9, where 1 is the maximum; inactive = score below 0.9.

Key:
Conditions in all cases: mRNA level, 48 h; actives raise or lower the signal
MYC, MYC (gene 4609) = experiment: LTEA_HepaRG_MYC: Life Technologies and Expression Analysis (LTEA) Assay for MYC using HepaRG (AID 2283518)
How it was run: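 MYC transcript changes, up or down relative to 0.5% DMSO, from TaqMan qRT-PCR normalized to three housekeeping genes. Human HepaRG cultures received chemicals for 48 h at eight half-log concentrations up to 100 uM, in duplicate.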

[1] = read-out: matrix metalloproteinase-3 (MMP3), MMP3 (gene 4314); experiment: LTEA_HepaRG_MMP3: Life Technologies and Expression Analysis (LTEA) Assay for matrix metalloproteinase-3 (MMP3) using HepaRG (AID 2283519)
How it was run: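 HepaRG cells (~100,000/well) in serum-free induction medium were dosed in duplicate for 48 h with an 8-point half-log series from 100 uM, 0.5% DMSO. MMP3 mRNA was quantified by Fluidigm TaqMan qRT-PCR, normalized to three housekeeping genes.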

[2] = read-out: Paternally Expressed 10 (PEG10), PEG10 (gene 23089); experiment: LTEA_HepaRG_PEG10: Life Technologies and Expression Analysis (LTEA) Assay for Paternally Expressed 10 (PEG10) using HepaRG (AID 2283520)
How it was run: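 Differentiated HepaRG cells, plated 48 h then switched to serum-free induction medium, were exposed in duplicate for 48 h to eight half-log concentrations topping at 100 uM in 0.5% DMSO. PEG10 mRNA was quantified by TaqMan qRT-PCR, normalised to ACTB, GAPDH and POLR2A.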

[3] = read-out: Nuclear factor NF-kappa-B p105 subunit (Homo sapiens) (UniProt P19838); experiment: LTEA_HepaRG_NFKB1: Life Technologies and Expression Analysis (LTEA) Assay for Nuclear Factor Kappa B Subunit 1 (NFKB1) using HepaRG (AID 2283521)
How it was run: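 NFKB1 transcript was measured by TaqMan qRT-PCR on Fluidigm arrays, normalised to three housekeeping genes and fitted in both directions against 0.5% DMSO. HepaRG cells were dosed in duplicate for 48 h in serum-free induction medium, eight half-log steps from 100 uM.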

[4] = read-out: Protein phosphatase 2A (PPP2R4), PTPA (gene 5524); experiment: LTEA_HepaRG_PPP2R4: Life Technologies and Expression Analysis (LTEA) Assay for Protein phosphatase 2A (PPP2R4) using HepaRG (AID 2283522)
How it was run: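 Differentiated HepaRG cells in serum-free induction medium were exposed in duplicate for 48 h to eight concentrations, top 100 uM with half-log dilutions, in 0.5% DMSO. PPP2R4 mRNA was quantified by TaqMan qRT-PCR, normalized to ACTB, GAPDH and POLR2A.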

[5] = read-out: Phosphatase and tensin (PTEN), PTEN (gene 5728); experiment: LTEA_HepaRG_PTEN: Life Technologies and Expression Analysis (LTEA) Assay for Phosphatase and tensin (PTEN) using HepaRG (AID 2283523)
How it was run: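 HepaRG cells, 48 h after plating, exposed in duplicate for 48 h in serum-free induction medium to 8 half-log concentrations up to 100 uM (0.5% DMSO). PTEN mRNA by qRT-PCR, normalized to ACTB, GAPDH, POLR2A; bidirectional fit versus DMSO.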

[6] = read-out: solute carrier (SLC22A1), SLC22A1 (gene 6580); experiment: LTEA_HepaRG_SLC22A1: Life Technologies and Expression Analysis (LTEA) Assay for solute carrier (SLC22A1) using HepaRG (AID 2283524)
How it was run: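 Differentiated human HepaRG cells in serum-free induction medium, exposed 48 h in duplicate to 8-point half-log series from 100 µM top in 0.5% DMSO. SLC22A1 mRNA by TaqMan qRT-PCR normalized to ACTB, GAPDH, POLR2A; bidirectional fit versus DMSO.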

[7] = read-out: Pyruvate Dehydrogenase Kinase 4 (PDK4), PDK4 (gene 5166); experiment: LTEA_HepaRG_PDK4: Life Technologies and Expression Analysis (LTEA) Assay for Pyruvate Dehydrogenase Kinase 4 (PDK4) using HepaRG (AID 2283525)
How it was run: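 HepaRG cells plated 48 h, then switched to serum-free induction medium and exposed in duplicate for 48 h to 8 half-log concentrations from 100 uM in 0.5% DMSO. PDK4 mRNA measured by qRT-PCR, normalized to ACTB, GAPDH and POLR2A; bidirectional fit versus DMSO.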

[8] = read-out: NAD(P)H dehydrogenase [quinone] 1 (NQO1), NQO1 (gene 1728); experiment: LTEA_HepaRG_NQO1: Life Technologies and Expression Analysis (LTEA) Assay for NAD(P)H dehydrogenase [quinone] 1 (NQO1) using HepaRG (AID 2283526)
How it was run: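 Differentiated HepaRG cells, plated 48 h and then switched to serum-free induction medium, were exposed in duplicate for 48 h to 8-point half-log concentrations up to 100 uM in 0.5% DMSO. mRNA measured by qRT-PCR, normalized to ACTB, GAPDH, POLR2A; bidirectional fit versus DMSO.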

[9] = read-out: Nuclear factor erythroid 2-related factor 2 (Homo sapiens) (UniProt Q16236); experiment: LTEA_HepaRG_NFE2L2: Life Technologies and Expression Analysis (LTEA) Assay for Nuclear factor erythroid 2-related factor 2 (NFE2L2) Transcription Factor using HepaRG (AID 2283527)
How it was run: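 Differentiated human HepaRG cells, serum-free induction medium, exposed 48 h in duplicate to eight half-log concentrations up to 100 uM in 0.5% DMSO. NFE2L2 mRNA by Fluidigm TaqMan qRT-PCR, normalised to ACTB, GAPDH, POLR2A; bidirectional change versus DMSO.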

[10] = read-out: succinate dehydrogenase complex iron sulfur subunit B (SDHB), SDHB (gene 6390); experiment: LTEA_HepaRG_SDHB: Life Technologies and Expression Analysis (LTEA) Assay for succinate dehydrogenase complex iron sulfur subunit B (SDHB) using HepaRG (AID 2283528)
How it was run: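 SDHB transcript level read by TaqMan qRT-PCR, housekeeping-normalised (ACTB, GAPDH, POLR2A), after 48 h chemical treatment of plated HepaRG cells; eight concentrations top 100 uM, half-log steps, 0.5% DMSO, duplicates; fitted both directions against DMSO.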

[11] = read-out: Signal transducer and activator of transcription 3 (Homo sapiens) (UniProt P40763); experiment: LTEA_HepaRG_STAT3: Life Technologies and Expression Analysis (LTEA) Assay for Signal transducer and activator of transcription (STAT3) using HepaRG (AID 2283529)
How it was run: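 Differentiated HepaRG cells, serum-free induction medium, dosed 48 h in duplicate, 8 half-log concentrations from 100 uM in 0.5% DMSO. STAT3 mRNA by qRT-PCR, normalised to ACTB, GAPDH, POLR2A; bidirectional fit versus DMSO.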

[12] = read-out: solute carrier (SLCO1B1), SLCO1B1 (gene 10599); experiment: LTEA_HepaRG_SLCO1B1: Life Technologies and Expression Analysis (LTEA) Assay for solute carrier (SLCO1B1) using HepaRG (AID 2283530)
How it was run: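 SLCO1B1 transcript levels were quantified by TaqMan qRT-PCR using three housekeeping genes for normalization. This followed 48 h chemical exposure (100 uM top, half-log, 8 points, 0.5% DMSO) of HepaRG liver cells, with gain or loss fitted relative to DMSO.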

[13] = read-out: sulfotransferase 2A1 (SULT2A1), SULT2A1 (gene 6822); experiment: LTEA_HepaRG_SULT2A1: Life Technologies and Expression Analysis (LTEA) Assay for sulfotransferase 2A1 (SULT2A1) using HepaRG (AID 2283531)
How it was run: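 Expression change of SULT2A1, by qRT-PCR with three housekeeping-gene normalization, was scored bidirectionally versus DMSO. Cells: differentiated HepaRG, dosed in duplicate for 48 h across 8 points, highest 100 µM, half-log dilution, 0.5% DMSO.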

[14] = read-out: Transforming Growth Factor (TGFA), TGFA (gene 7039); experiment: LTEA_HepaRG_TGFA: Life Technologies and Expression Analysis (LTEA) Assay for Transforming Growth Factor (TGFA) using HepaRG (AID 2283532)
How it was run: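 Differentiated HepaRG cells exposed 48 hours in serum-free induction medium, 0.5% DMSO vehicle, 8-point half-log series from 100 uM, in duplicate. TGFA mRNA by TaqMan qRT-PCR, normalised to ACTB, GAPDH, POLR2A; bidirectional fit versus DMSO.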

[15] = read-out: Transforming Growth Factor (TGFB1), TGFB1 (gene 7040); experiment: LTEA_HepaRG_TGFB1: Life Technologies and Expression Analysis (LTEA) Assay for Transforming Growth Factor (TGFB1) Transporter using HepaRG (AID 2283533)
How it was run: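 TGFB1 transcript measured by qRT-PCR with normalisation to three housekeeping genes (ACTB, GAPDH, POLR2A); human HepaRG line treated in duplicate for 48 hr with an 8-point series topping at 100 uM, 0.5% DMSO vehicle, bidirectionally fitted.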

TIMP1, TIMP1 (gene 7076) = experiment: LTEA_HepaRG_TIMP1: Life Technologies and Expression Analysis (LTEA) Assay for TIMP1 using HepaRG (AID 2283534)
How it was run: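 Bidirectional change in TIMP1 transcript versus 0.5% DMSO, measured by TaqMan qRT-PCR with three housekeeping genes for normalization. HepaRG human liver cells dosed 48 h in duplicate, top concentration 100 uM with half-log dilutions.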

[16] = read-out: Tumor necrosis factor receptor 1 (TNFRSF1A), TNFRSF1A (gene 7132); experiment: LTEA_HepaRG_TNFRSF1A: Life Technologies and Expression Analysis (LTEA) Assay for Tumor necrosis factor receptor 1 (TNFRSF1A) using HepaRG (AID 2283535)
How it was run: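 mRNA measured by qRT-PCR (TaqMan, Fluidigm arrays) against ACTB/GAPDH/POLR2A housekeepers after 48 h chemical exposure of HepaRG cells. Top concentration 100 uM, half-log 8-point series, duplicates; vehicle 0.5% DMSO, both fit directions.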

[17] = read-out: Thyroid Hormone Responsive (THRSP), THRSP (gene 7069); experiment: LTEA_HepaRG_THRSP: Life Technologies and Expression Analysis (LTEA) Assay for Thyroid Hormone Responsive (THRSP) using HepaRG (AID 2283536)
How it was run: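 Differentiated HepaRG cells treated 48 h in serum-free induction medium with 8 half-log concentrations up to 100 uM (0.5% DMSO), duplicates. THRSP mRNA by TaqMan qRT-PCR normalised to ACTB, GAPDH, POLR2A; bidirectional fit versus DMSO.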

[18] = read-out: matrix metalloproteinase-10 (MMP10), MMP10 (gene 4319); experiment: LTEA_HepaRG_MMP10: Life Technologies and Expression Analysis (LTEA) Assay for matrix metalloproteinase-10 (MMP10) using HepaRG (AID 2283517)
How it was run: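 Differentiated HepaRG cells in serum-free induction medium exposed 48 h in duplicate to 8-point half-log series up to 100 uM in 0.5% DMSO. mRNA quantified by qRT-PCR, normalised to ACTB, GAPDH, POLR2A; bidirectional fit versus DMSO.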

Measured: AC50

Sequence of Nuclear factor erythroid 2-related factor 2 (Homo sapiens) (Q16236 whole entry, looked up): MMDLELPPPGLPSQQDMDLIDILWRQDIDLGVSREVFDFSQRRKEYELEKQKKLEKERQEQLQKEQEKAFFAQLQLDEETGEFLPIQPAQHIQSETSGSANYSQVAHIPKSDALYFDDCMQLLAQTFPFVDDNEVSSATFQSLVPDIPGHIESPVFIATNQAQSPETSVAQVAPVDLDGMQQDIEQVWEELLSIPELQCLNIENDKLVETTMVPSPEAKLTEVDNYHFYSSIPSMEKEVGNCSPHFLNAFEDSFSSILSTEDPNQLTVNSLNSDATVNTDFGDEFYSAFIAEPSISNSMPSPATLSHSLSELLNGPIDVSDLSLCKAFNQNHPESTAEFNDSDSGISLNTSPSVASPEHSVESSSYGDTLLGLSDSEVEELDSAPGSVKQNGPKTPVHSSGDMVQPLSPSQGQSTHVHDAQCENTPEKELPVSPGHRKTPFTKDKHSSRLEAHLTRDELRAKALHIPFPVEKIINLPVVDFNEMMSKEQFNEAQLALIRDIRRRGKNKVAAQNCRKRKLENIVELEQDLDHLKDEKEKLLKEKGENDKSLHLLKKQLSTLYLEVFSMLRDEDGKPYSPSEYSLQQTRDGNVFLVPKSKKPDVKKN
Sequence of Nuclear factor NF-kappa-B p105 subunit (Homo sapiens) (P19838 whole entry, looked up): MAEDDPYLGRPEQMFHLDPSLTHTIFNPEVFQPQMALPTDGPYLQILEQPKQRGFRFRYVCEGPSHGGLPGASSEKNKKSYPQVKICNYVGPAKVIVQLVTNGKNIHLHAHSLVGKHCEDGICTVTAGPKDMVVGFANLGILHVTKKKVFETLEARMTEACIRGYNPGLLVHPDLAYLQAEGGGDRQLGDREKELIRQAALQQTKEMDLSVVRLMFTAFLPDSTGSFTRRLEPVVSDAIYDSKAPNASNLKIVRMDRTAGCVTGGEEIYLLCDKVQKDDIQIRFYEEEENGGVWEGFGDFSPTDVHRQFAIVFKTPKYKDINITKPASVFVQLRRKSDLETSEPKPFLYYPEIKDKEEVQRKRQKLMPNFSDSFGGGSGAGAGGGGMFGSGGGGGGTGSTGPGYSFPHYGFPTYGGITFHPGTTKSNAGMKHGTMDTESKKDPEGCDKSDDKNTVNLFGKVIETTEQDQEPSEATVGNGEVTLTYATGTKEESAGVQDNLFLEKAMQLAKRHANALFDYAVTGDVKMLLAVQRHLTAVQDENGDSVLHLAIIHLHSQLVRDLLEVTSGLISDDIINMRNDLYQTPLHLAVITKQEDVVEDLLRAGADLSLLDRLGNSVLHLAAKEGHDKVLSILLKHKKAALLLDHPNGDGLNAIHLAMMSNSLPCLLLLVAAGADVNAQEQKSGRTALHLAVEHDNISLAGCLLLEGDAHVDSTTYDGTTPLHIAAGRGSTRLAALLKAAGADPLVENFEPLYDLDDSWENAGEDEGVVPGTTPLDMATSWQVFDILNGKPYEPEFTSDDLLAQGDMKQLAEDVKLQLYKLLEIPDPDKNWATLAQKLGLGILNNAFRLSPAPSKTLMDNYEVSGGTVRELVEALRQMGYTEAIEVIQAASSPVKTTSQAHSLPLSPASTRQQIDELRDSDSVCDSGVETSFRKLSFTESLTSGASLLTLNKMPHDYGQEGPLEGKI
Sequence of Signal transducer and activator of transcription 3 (Homo sapiens) (P40763 whole entry, looked up): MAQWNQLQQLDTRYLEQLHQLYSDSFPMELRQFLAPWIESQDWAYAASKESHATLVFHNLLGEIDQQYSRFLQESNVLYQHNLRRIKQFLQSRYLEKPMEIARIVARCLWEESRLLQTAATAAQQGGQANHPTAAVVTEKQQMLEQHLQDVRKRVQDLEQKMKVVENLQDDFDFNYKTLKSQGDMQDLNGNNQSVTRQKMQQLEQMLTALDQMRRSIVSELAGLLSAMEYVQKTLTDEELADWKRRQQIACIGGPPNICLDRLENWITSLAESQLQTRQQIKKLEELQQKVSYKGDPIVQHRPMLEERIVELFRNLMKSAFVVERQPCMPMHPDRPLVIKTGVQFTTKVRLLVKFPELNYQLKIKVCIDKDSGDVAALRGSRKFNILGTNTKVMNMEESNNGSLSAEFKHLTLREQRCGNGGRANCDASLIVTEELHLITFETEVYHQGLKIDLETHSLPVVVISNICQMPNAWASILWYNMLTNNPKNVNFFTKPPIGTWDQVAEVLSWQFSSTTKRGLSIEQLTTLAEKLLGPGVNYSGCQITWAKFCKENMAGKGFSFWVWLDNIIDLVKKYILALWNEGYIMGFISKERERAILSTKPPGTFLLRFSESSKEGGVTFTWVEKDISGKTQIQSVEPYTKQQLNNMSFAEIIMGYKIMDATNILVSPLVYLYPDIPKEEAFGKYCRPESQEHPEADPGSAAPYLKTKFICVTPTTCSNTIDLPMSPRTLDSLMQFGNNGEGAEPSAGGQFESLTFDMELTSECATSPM

NS(=O)(=O)C(F)(F)C(F)(F)C(F)(F)C(F)(F)C(F)(F)C(F)(F)C(F)(F)C(F)(F)F
active: MYC, MYC (gene 4609) 26.8 µM | [1] 50 µM | [2] 5.02 µM | [3] 2.4 µM | [4] 24.4 µM | [5] 26.2 µM | [6] 9.51 µM | [8] 12.8 µM | [9] 2.76 µM | [10] 4.97 µM | [11] 15.2 µM | [12] 9.33 µM | [13] 13.1 µM | [14] 12 µM | [15] 39.4 µM | TIMP1, TIMP1 (gene 7076) 12.4 µM | [16] 29.4 µM | [17] 7.4 µM
inactive: [7]

CCC(C)(c1ccc(O)cc1)c1ccc(O)cc1
active: [2] 80.3 µM | [17] 87.3 µM
inactive: all other assays above

Cc1cc(O)ccc1Cl
not listed: [10] | [18]
inactive: all other assays above

CCOC(=O)C(O)(c1ccc(Cl)cc1)c1ccc(Cl)cc1
active: [7] 36.2 µM
not listed: MYC, MYC (gene 4609)
inactive: all other assays above

O=C(O)C(F)(F)C(F)(F)C(F)(F)C(F)(F)C(F)(F)C(F)(F)C(F)(F)C(F)(F)C(F)(F)F
inactive: [1] | [3] | [8] | [9]
active: MYC, MYC (gene 4609) 22.8 µM | [2] 12.1 µM | [4] 88.9 µM | [5] 82.2 µM | [6] 41.2 µM | [7] 25.7 µM | [11] 79.3 µM | [12] 61.8 µM | [13] 35.7 µM | [14] 23.4 µM | [15] 23.3 µM | TIMP1, TIMP1 (gene 7076) 91.7 µM | [16] 78 µM | [17] 15.6 µM

O=S(=O)(O)C(F)(F)C(F)(F)C(F)(F)C(F)(F)F
not listed: [10]
inactive: all other assays above

CCCCCCCCOC(=O)c1ccccc1C(=O)OCCCCCCCC
not listed: MYC, MYC (gene 4609) | [10]
inactive: all other assays above
